# Source: PubChem BioAssay (NCATS)
# Results filed as inconclusive are left out. Values without a mark were called inactive. Active and inactive are the calls of the source. Calls come from the whole dose curve; as a rule, active = well fitted inhibition curve with a large enough effect; inconclusive = small, poorly fitted or top-dose-only effect; inactive = flat fitted curve, though single readings scatter. Where a SMILES comes first, the peptide text is derived from it. [ ]: non-standard residue; d: D form. pGlu = O=C1CC[C@@H](C(=O)O)N1; Thz = O=C(O)[C@@H]1CSCN1
# System: CP297
# Assay: qHTS profiling for inhibitors of Plasmodium falciparum proliferation (AID 504749); note: nearly all actives have a fitted effect of over 60% in size;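 for activity, negative = inhibition: 0% = DMSO vehicle and full inhibition = artemisinin control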
# Details: P. falciparum in erythrocytes, SYBR Green DNA, 72 h; series mostly up to 28.7 µM; activity, negative = inhibition: at the top concentration
# Summary of the method: (§1)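 Fluorescence of SYBR Green-bound parasite DNA, read at 485/535 nm, served as the growth measure. Infected erythrocytes were cultured with compound 72 h; artemisinin (0.29 uM) and DMSO wells defined the normalization range.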
# Potency is the fitted concentration of half-maximal effect.
Compound,"activity, negative = inhibition",Potency
O=C1CC[C@@H](C(=O)N2CSC[C@H]2C(=O)O)N1 ([pGlu]-[Thz]-OH),-7.44%,–
Cc1c(Nc2ncccc2C(=O)O)cccc1C(F)(F)F,0.279% [at 12.8 µM],–
O=C(O)c1ccccc1Nc1cccc(C(F)(F)F)c1,-0.395%,–
CC(C(=O)O)c1ccc2c(c1)[nH]c1ccc(Cl)cc12 (stereo not drawn),5.46%,–
CC1(C)C[C@@H]1C(=O)N/C(=C\CCCCSC[C@H](N)C(=O)O)C(=O)O,-5.66%,–
Cc1cc(O)c2ccccc2c1O,-4.04%,–
Nc1ccc(C(=O)O)c(O)c1,3.05%,–
C=C(Nc1ccc(OCC)cc1)Nc1ccc(OCC)cc1,–,inactive
CCCCC[C@H](O)/C=C/[C@@H]1[C@@H](C/C=C\CCCC(=O)O)[C@@H](O)C[C@H]1O,-14.9%,–
[O-][n+]1ccccc1SSc1cccc[n+]1[O-],–,1.35 µM (active)
CCCCCCCCCCCCCCCC(=O)OC(C)C,7.13%,–
Clc1ccccc1-c1nc(-c2ccncc2)no1,-7.93%,–
CN1[C@@H]2CC[C@H]1CC(OC(=O)C(CO)c1ccccc1)C2 (stereo partly drawn),-10.4%,–
COc1ccc(-c2cc(=S)ss2)cc1,-17.1%,–
O=C(O)[C@H](CC(=O)N1C[C@H]2CCCC[C@H]2C1)Cc1ccccc1,-20.5%,–
Cc1ccccc1CNc1ncnc2c1ncn2C1OC(CO)C(O)C1O (stereo not drawn),2.33%,–
C#C[C@]1(O)CC[C@H]2[C@@H]3CCc4cc(O)ccc4[C@H]3CC[C@@]21C,3.41%,–

Compound,"activity, negative = inhibition",Potency
COc1cc(/C=C/C(=O)N2CCN(CC(=O)N3CCCC3)CC2)cc(OC)c1OC,-11.6%,–
Cc1ccc(O)c(-n2nc3ccccc3n2)c1,-1.64%,–
O=C(O)COc1ccc(C(=O)c2cccs2)c(Cl)c1Cl,–,inactive
Cc1ccc(C(=O)c2ccc(CC(=O)O)n2C)cc1,-12.4% [at 12.8 µM],–
CCCOC(=O)c1ccc(O)cc1,-3.14%,–
C=CC(N)CCC(=O)O (stereo not drawn),3.97%,–
C=CCCCCCCCCC(=O)O,10.3%,–
COc1ccc(/C=C/C(=O)Nc2ccccc2C(=O)O)cc1OC,-10.7%,–
O=C(OCc1ccccc1)c1ccccc1,9.21%,–
c1ccc2sc(SN3CCOCC3)nc2c1,-13.7%,–
CCCCCCCCCCCCCCCCCC(=O)O,0.946%,–
COc1cc2c3cc1Oc1cc(ccc1O)C[C@@H]1c4c(cc(OC)c(O)c4Oc4ccc(cc4)C[C@@H]3N(C)CC2)CC[N+]1(C)C,1.59%,–
O=C(Nc1ccc(C(=O)O)c(O)c1)c1ccccc1,1.37%,–
C=CCN1C(=O)C(CC(C)C)NC1=S (stereo not drawn),–,inactive
CC1(C)S[C@@H]2[C@H](NC(=O)[C@H](NC(=O)N3CCN(S(C)(=O)=O)C3=O)c3ccccc3)C(=O)N2[C@H]1C(=O)O,11.9%,–
O=C(O)Cc1ccc(-c2ccccc2)cc1,-3.09% [at 12.8 µM],–
CCOC(=O)c1ccccc1O,-10.6%,–

# System: CP305
# Assay: as above
# Details: P. falciparum in erythrocytes, SYBR Green DNA, 72 h; series mostly up to 28.7 µM; activity, negative = inhibition: at the top concentration
# Summary of the method: as §1
Compound,"activity, negative = inhibition",Potency
O=C1CC[C@@H](C(=O)N2CSC[C@H]2C(=O)O)N1 ([pGlu]-[Thz]-OH),8.96%,–
Cc1c(Nc2ncccc2C(=O)O)cccc1C(F)(F)F,0.409% [at 12.8 µM],–
O=C(O)c1ccccc1Nc1cccc(C(F)(F)F)c1,0.298%,–
CC(C(=O)O)c1ccc2c(c1)[nH]c1ccc(Cl)cc12 (stereo not drawn),0.246%,–
CC1(C)C[C@@H]1C(=O)N/C(=C\CCCCSC[C@H](N)C(=O)O)C(=O)O,-7.92%,–
Cc1cc(O)c2ccccc2c1O,-1.14%,–
Nc1ccc(C(=O)O)c(O)c1,-0.741%,–
C=C(Nc1ccc(OCC)cc1)Nc1ccc(OCC)cc1,–,inactive
CCCCC[C@H](O)/C=C/[C@@H]1[C@@H](C/C=C\CCCC(=O)O)[C@@H](O)C[C@H]1O,4.2%,–
[O-][n+]1ccccc1SSc1cccc[n+]1[O-],–,0.953 µM (active)
CCCCCCCCCCCCCCCC(=O)OC(C)C,-2.61%,–
Clc1ccccc1-c1nc(-c2ccncc2)no1,-6.37%,–
CN1[C@@H]2CC[C@H]1CC(OC(=O)C(CO)c1ccccc1)C2 (stereo partly drawn),-1.27%,–
COc1ccc(-c2cc(=S)ss2)cc1,-11.8%,–
O=C(O)[C@H](CC(=O)N1C[C@H]2CCCC[C@H]2C1)Cc1ccccc1,-0.683%,–
Cc1ccccc1CNc1ncnc2c1ncn2C1OC(CO)C(O)C1O (stereo not drawn),1.78%,–
C#C[C@]1(O)CC[C@H]2[C@@H]3CCc4cc(O)ccc4[C@H]3CC[C@@]21C,-2.01%,–

Compound,"activity, negative = inhibition",Potency
COc1cc(/C=C/C(=O)N2CCN(CC(=O)N3CCCC3)CC2)cc(OC)c1OC,1.34%,–
Cc1ccc(O)c(-n2nc3ccccc3n2)c1,-2.88%,–
O=C(O)COc1ccc(C(=O)c2cccs2)c(Cl)c1Cl,–,inactive
Cc1ccc(C(=O)c2ccc(CC(=O)O)n2C)cc1,-1.68% [at 12.8 µM],–
CCCOC(=O)c1ccc(O)cc1,0.496%,–
C=CC(N)CCC(=O)O (stereo not drawn),-0.555%,–
C=CCCCCCCCCC(=O)O,0.521%,–
COc1ccc(/C=C/C(=O)Nc2ccccc2C(=O)O)cc1OC,-9.69%,–
O=C(OCc1ccccc1)c1ccccc1,-0.527%,–
c1ccc2sc(SN3CCOCC3)nc2c1,-1.71%,–
CCCCCCCCCCCCCCCCCC(=O)O,1.43%,–
COc1cc2c3cc1Oc1cc(ccc1O)C[C@@H]1c4c(cc(OC)c(O)c4Oc4ccc(cc4)C[C@@H]3N(C)CC2)CC[N+]1(C)C,-3.18%,–
O=C(Nc1ccc(C(=O)O)c(O)c1)c1ccccc1,-2.91%,–
C=CCN1C(=O)C(CC(C)C)NC1=S (stereo not drawn),–,inactive
CC1(C)S[C@@H]2[C@H](NC(=O)[C@H](NC(=O)N3CCN(S(C)(=O)=O)C3=O)c3ccccc3)C(=O)N2[C@H]1C(=O)O,-3.09%,–
O=C(O)Cc1ccc(-c2ccccc2)cc1,-2.1% [at 12.8 µM],–
CCOC(=O)c1ccccc1O,0.372%,–
